# Source: PubChem (National Center for Advancing Translational Sciences (NCATS))
# This is one part of a sample in which hits are shown more often than they occur.
# Mito fusion act: blocks mitochondrial division or promotes mitochondrial fusion | S. cerevisiae fusion-defective mutant growth rescue, CellTiterGlo 48 h | Potency, µM (doses to about 46.1 µM), for the others: at the highest dose growth rescue (activation), usual class: activators | 0.23% of 320,000 active | AID 485298; also: potency is read from the fitted curve at half-maximal effect; % of control where 0% means no effect; nearly all actives have a fitted effect of over 45% in size
#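 Growth-rescue viability read-out: after 48 h at the non-permissive 37C in glycerol/ethanol YPEG, yeast mitochondrial fusion mutants are measured by CellTiterGlo luminescence; compounds (23 nl pinned per well) restoring growth score as division inhibitors or fusion activators.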
# RGS4 inh: blocks human RGS4-accelerated GTP hydrolysis; P49798; Transcreener GDP fluorescence polarization, RGS4-accelerated GTP hydrolysis; Potency, µM (titrated, usually from 114 µM), inactives show at the highest dose activity change, negative = inhibition, usual class: inhibitors; 0.039% of 390,000 active; AID 504845; also: potency is read from the fitted curve at half-maximal effect; % is scaled to controls: 0 for no effect and ±100 for the full control effect; nearly all actives have a fitted effect of over 75% in size
# Target sequence (P49798 whole entry, looked up): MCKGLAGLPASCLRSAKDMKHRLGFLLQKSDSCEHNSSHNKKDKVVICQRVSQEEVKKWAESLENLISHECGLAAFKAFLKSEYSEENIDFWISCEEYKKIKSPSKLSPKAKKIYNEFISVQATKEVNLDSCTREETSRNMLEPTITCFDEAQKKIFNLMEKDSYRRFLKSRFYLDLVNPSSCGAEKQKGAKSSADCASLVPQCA
#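 MLSMR compounds (23 nl, pin-transferred) preincubated 10 min at room temperature with a 500nM (2x) first reagent, then RGS4 at 900nM (2x) plus Transcreener GDP mix added; fluorescence polarization (620/688 nm) read before and after 90 min at 30 °C.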
# IDH1 R132H inh: human IDH1 R132H inhibition | IDH1-R132H enzyme, NADPH consumption, diaphorase/resazurin fluorescence | Potency, µM (series often up to 76.6 µM), without a hit: at the top dose activity change, negative = inhibition, usual class: inhibitors | 0.093% of 390,000 active | AID 602179; also: potency is read from the fitted curve at half-maximal effect; % is scaled to controls: 0 for no effect and ±100 for the full control effect; nearly all actives have a fitted effect of over 65% in size
#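 IDH1-R132H (0.5 ug/mL) preincubated 30 min with compound, then NADPH (0.016 mM) and alpha-KG (2 mM) added; 80 min at RT, pH 7.5. Remaining NADPH coupled via diaphorase/resazurin to fluorescence (540/590 nm); concentration-response curves normalized to no-enzyme control.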
# ClpP mod: qHTS Assay for Activators of ClpP | ATP-dependent Clp protease proteolytic subunit (Bacillus subtilis (strain 168)), P80244 | purified B. subtilis ClpP, FRET peptide cleavage, 20 min | Potency, µM (doses to about 57.5 µM), for inactives: at the top dose activity change, negative = active | 1.9% of 340,000 active; active = well fitted falling curve with a large enough effect; inconclusive = small, poorly fitted or top-dose-only effect; inactive = no such curve, though single readings can be large or run the other way; also: potency is read from the fitted curve at half-maximal effect; the source files actives as falling curves though it sought activators and does not explain the sign; nearly all actives have a fitted effect of over 65% in size
# Target sequence (P80244 whole entry, looked up): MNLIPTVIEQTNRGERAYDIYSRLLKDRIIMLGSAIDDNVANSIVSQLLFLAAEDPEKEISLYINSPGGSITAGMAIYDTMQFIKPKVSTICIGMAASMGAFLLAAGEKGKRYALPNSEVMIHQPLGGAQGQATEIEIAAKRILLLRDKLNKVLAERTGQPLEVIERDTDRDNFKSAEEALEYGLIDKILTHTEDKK
#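 Buffer: 100 mM Tris/HCl pH8, 100 mM KCl, 0.05% low protease BSA, 2.5% glycerol, 0.01% Tween-20. ClpP 10 microg/mL final; 20 min RT; delta FRET normalized to ADEP and DMSO controls.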
# LDHA inh: inhibitors of human lactate dehydrogenase A. P00338. purified LDHA, NADH/diaphorase-resazurin fluorescence; stronger effect = lower value. activity change, % (values are at about 110 or 230 µM). 0.15% of 480,000 active. AID 1347041; in the data active = activity change below about -30%; inconclusive = mostly about -25% to -30%;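 also: plate controls were DMSO wells for no effect and wells without enzyme for full effect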
#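 LDH5 2 nM; NADH 0.06 mM, pyruvate 0.2 mM; 200 mM Tris pH 7.4, EDTA, Tween-20; 5 min RT. Detection: diaphorase 0.133 mg/mL + resazurin 37 µM, fluorescence ex540/em590 at 0 and 20 min; normalized to enzyme-free and DMSO wells.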
# ASM inhibitor: blocks human secretory acid sphingomyelinase; P17405; placental ASM, HMU-PC fluorogenic substrate, 60 min; Potency, µM (doses to about 57.5 µM), without a hit: at the highest dose activity change, negative = inhibition, usual class: inhibitors; 0.006% of 340,000 active; AID 504937; also: potency is read from the fitted curve at half-maximal effect
#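 qHTS format. ASM enzyme prepared from human placenta hydrolyses the fluorogenic substrate HMU-PC0 (9 uM final) over 60 min at 37 °C after a 10 min compound preincubation.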
# Active calls of the source: *; i = inactive; u = inconclusive; x = no result shown; ! = not active in a repeat; [ ] = another dose, or the depositor's remark. Unless noted, calls follow the shape of the dose curve; as a rule, active = well fitted curve in the direction sought with a large enough effect; inconclusive = small, poorly fitted or top-dose-only effect, or another doubt; inactive = no such curve, though single readings can be large; an effect the other way counts as inactive or inconclusive.
SMILES,Mito fusion act,RGS4 inh,IDH1 R132H inh,ClpP mod,LDHA inh,ASM inhibitor
CN(CCO)c1ccc(/C=N/NC(=O)C2CC2)cc1,x,x,x,x,-8,x
COc1ccc(-c2nc(CN3CCCC3c3ccc(OC)cc3)co2)cc1 (stereo not given),x,x,x,x,-13,x
CCC1CCc2sc(C(=O)NNC(=O)c3ccncc3)cc2C1 (stereo not given),5%,13%,2%,14µM*,-1,x
CCn1nc(C(=O)OCC(=O)N2CCCc3ccccc32)c2ccccc2c1=O,x,x,x,x,-1,x
CC1CCN(c2oc(-c3ccc(COc4ccccc4)o3)nc2C#N)CC1,x,-13%,-15%,16µM*,-1,x
O=C(CC1CCCC1)Nc1cccc2ncccc12,x,x,x,x,7,x
O=C(OCc1cn([C@@H]2CN(C(=O)C3CCCCC3)[C@@H](c3ccc(Cl)cc3)C[C@H]2O)nn1)c1ccccc1,x,x,-13%,0%,-35*,x
Cc1cc(=O)oc2cc(OCC(=O)Nc3ccc4ccccc4c3)ccc12,x,x,x,x,4,x
Cc1cc(Cl)ccc1OCCCc1n[nH]c(=S)n1C,x,x,x,x,6,x
CC(C)COc1ccc(C(=O)Nc2ccc(N3CCN(S(C)(=O)=O)CC3)cc2)cc1,x,x,x,x,-35*,x
CCC(C)(NC(=O)CNC(=O)c1ccccc1)C(=O)NC1CCCC1 (stereo not given),x,x,x,x,1,x
O=C(Nc1cccc(-c2cn3c(n2)SCC3)c1)c1ccc2ccccc2n1,-3%,-29%,6%,x,0,-10%
CCOCCCn1c(=N)c(C(N)=S)cc2c(=O)n3cccc(C)c3nc21,6%,u,10%,28µM*,3,153%
COCCCC1CCN(C(=O)c2cc(COc3ccc(C)nc3)on2)CC1,-2%,-25%,7%,28µM*,3,0%
Cc1ccc(S(=O)(=O)/C=C/C#N)cc1,-69%,6µM*,x,x,x,x
COC(=O)C1=C(C)NC(C)=C(C(=O)OC)C1c1ccc(OC(=O)c2ccco2)cc1,6%,-18%,4%,18µM*,-2,244%
COc1cc2c[n+](C)c3c4ccccc4ccc3c2cc1OC,x,-11%,5%,8.9µM*,-8,i
COc1ccc(/C=C2\N=C(c3ccc(C)cc3)OC2=O)cc1,-2%,9%,-9%,25µM*,-10,22%
O=C(Nc1nc(COc2ccccc2)cs1)c1ccccc1F,16µM*,-21%,9%,645%,-5,-5%
Brc1ccc(-c2cnc(-c3cccs3)o2)cc1,-5%,29%,6%,32µM*,2,2%
CC(C)(C)c1nn2cnnc2n(/N=C/c2ccc(O)cc2)c1=O,-9%,-4%,6%,7.1µM*,-1,-1%
O=C(Nc1nnc(-c2ccco2)s1)C1CC1,4%,6%,-4%,32µM*,3,-2%
CC(=O)NCCc1c(Cc2ccccc2)[nH]c2ccccc12,x,27µM*!,x,x,x,x
COc1ccc(-c2cc(C(F)(F)F)nc(SCC(=O)NCc3cnn(C)c3C)n2)cc1OC,0%,-5%,4%,28µM*,-1,398%
Cc1cccc(OCCn2c(-c3ccco3)nc3ccccc32)c1,-6%,-53%,15%,25µM*,-2,-16%
SMILES,Mito fusion act,RGS4 inh,IDH1 R132H inh,ClpP mod,LDHA inh,ASM inhibitor
CCCCc1nc(N2CCOCC2)c(C#N)c2c1CCCC2,16%,10%,2%,25µM*,-4,4%
Cc1onc(-c2ccccc2)c1C(=O)Nc1nnc(-c2ccncc2)s1,22%,18%,2%,32µM*,-12,130%
CC1(C(=O)Nc2cccc(Br)c2)Cc2ccccc2C(=O)O1 (stereo not given),x,-15%,13%,1%,0,x
CCN(CC)c1ccc(C(=O)OCc2cc(=O)oc3cc(O)ccc23)cc1,4%,-16%,-1%,32µM*,2,i
O=c1[nH]c2ccccc2cc1-c1noc(-c2cccnc2)n1,1%,-3%,2%,32µM*,1,60%
CC(C)N(C(=O)Cn1c(CN2CCCCCC2)nc2ccccc21)c1ccccc1,x,x,x,x,13,x
CN1CC=C2C(C#N)=C(N)C(C#N)(C#N)C(CCc3ccccc3)C2C1 (stereo not given),-2%,-22%,41µM*,28µM*,21,i
N#Cc1cccc(NC(=O)c2n[nH]c(=O)c3ccccc23)c1,x,x,x,x,7,x
Clc1cc2c(cc1Cn1nnc(-c3ccncc3)n1)OCO2,x,x,x,x,1,x
Nc1c(C(=O)NCc2ccco2)sc2nc(N3CCOCC3)c3c(c12)CCCC3,4%,u,u,u,1,i
O=C(CSc1nc2ccccc2o1)N(Cc1ccccc1)Cc1ccccc1,x,x,x,x,-2,x
CCc1ccc(CNC(=O)CCCn2c(=O)c3cccn3c3cccnc32)cc1,11µM*,-20%,-2%,-17%,-1,0%
C=CCSc1nc(C)cc(/C=C\c2ccccc2)c1C#N,-2%,-2%,-3%,28µM*,-1,-2%
COc1ccc(C(=O)Nc2ccc3nc(SCC(=O)N4CCCc5ccccc54)sc3c2)cc1,x,10%,3%,u,0,x
Clc1ccc(N/N=C/c2cccc(Br)c2)cc1Cl,x,x,x,x,9,x
COC(=O)CSc1nc(-c2cccs2)ccc1C#N,3%,-6%,0%,6.3µM*,-13,18%
Cc1c(OCC(=O)Nc2ccc(F)cc2)c(=O)ccn1C,x,x,x,x,-4,x
Cc1cccc(NC(=O)COc2ccc3c(c2)CCC3)n1,1%,-6%,9%,28µM*,-4,2%
COc1cccc(CN2CCN(CC(=O)Nc3ccccc3Cl)CC2)c1,2%,-31%[11.4 µM],0%,14µM*,-4,0%
CCC1CCc2sc(C(=O)O)cc2C1 (stereo not given),0%,-7%,-6%,-2%,-5,2%
COc1ccc2[nH]c(=O)c(CN(CCN3CCCC3)C(=O)Nc3ccccc3Cl)cc2c1,-1%,-13%,0%,32µM*,-7,47%
CCc1sc(C(=O)Nc2cc(Cl)ccc2N2CCCCC2)cc1C,10%,7%[11.4 µM],-2%,22µM*,0,-3%
CCC(C(=O)Nc1ccc(C(F)(F)F)cc1)n1cnc2ccccc2c1=O (stereo not given),x,x,x,x,14,x
